Screening results: PubChem, National Center for Advancing Translational Sciences (NCATS)
EPAC2 agonist = activates human EPAC2 exchange factor | Q8WZA2 | Potency, µM (highest dose often 154 µM), for the others: at the highest dose activation, hits mostly activators | AID 720711 | EPAC2 activation, biochemical qHTS; response scale: 100% = 6.5 mM cAMP response | 360,000 compounds, 0.079% hits; also: nearly all actives have a fitted effect of over 50% in size
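Each well held 100 nM EPAC2, 250 nM RAP1B-BODIPY-GDP and 50 uM GDP. Fluorescence, read at 5-min intervals to 30 min, was referenced to a 6.5 mM cAMP positive control.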
EPAC1 agonist = agonists of human EPAC1. 360,000 compounds, 0.073% hits. EPAC1 agonist qHTS, biochemical assay; response scale: 100% = response to 6.5 mM cAMP. Potency, µM (titrated, usually from 154 µM), for inactives: at the top dose activation, usual class: activators. O95398. AID 720707; also: nearly all actives have a fitted effect of over 60% in size
Target sequence (O95398 whole entry, looked up): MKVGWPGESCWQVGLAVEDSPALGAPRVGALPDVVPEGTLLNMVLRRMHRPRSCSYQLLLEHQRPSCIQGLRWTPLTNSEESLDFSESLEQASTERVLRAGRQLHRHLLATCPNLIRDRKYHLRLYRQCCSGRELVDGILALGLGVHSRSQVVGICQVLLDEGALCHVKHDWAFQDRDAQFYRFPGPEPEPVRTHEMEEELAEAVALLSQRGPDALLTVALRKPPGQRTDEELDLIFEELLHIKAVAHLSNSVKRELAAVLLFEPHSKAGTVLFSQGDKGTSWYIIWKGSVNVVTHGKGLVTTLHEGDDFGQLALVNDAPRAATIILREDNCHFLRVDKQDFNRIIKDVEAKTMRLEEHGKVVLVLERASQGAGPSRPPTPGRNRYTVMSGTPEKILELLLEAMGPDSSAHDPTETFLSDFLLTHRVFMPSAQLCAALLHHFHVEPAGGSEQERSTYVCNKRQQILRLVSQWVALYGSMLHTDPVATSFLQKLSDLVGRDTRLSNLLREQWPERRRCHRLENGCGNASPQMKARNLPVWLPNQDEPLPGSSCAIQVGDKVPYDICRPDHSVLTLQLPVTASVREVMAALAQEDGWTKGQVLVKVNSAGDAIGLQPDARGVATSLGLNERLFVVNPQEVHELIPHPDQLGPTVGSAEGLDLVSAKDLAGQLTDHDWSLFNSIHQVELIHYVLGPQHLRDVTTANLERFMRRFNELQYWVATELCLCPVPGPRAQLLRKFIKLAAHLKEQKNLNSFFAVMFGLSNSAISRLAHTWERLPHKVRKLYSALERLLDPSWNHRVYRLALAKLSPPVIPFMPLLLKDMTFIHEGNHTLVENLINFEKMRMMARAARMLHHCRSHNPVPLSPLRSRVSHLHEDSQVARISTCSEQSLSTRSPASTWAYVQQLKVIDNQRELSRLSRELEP
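Multi-concentration qHTS readout: loss of Rap1B-bound BODIPY-GDP fluorescence driven by 100 nM EPAC1 with excess GDP (50 uM), monitored kinetically at room temperature; agonist response expressed relative to 6.5 mM cAMP.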
USP1-UAF1 inh = blocks the human USP1/UAF1 deubiquitinase complex. Potency, µM (series often up to 57.1 µM), without a hit: at the highest dose activity change, negative = inhibition, hits mostly inhibitors. O94782. recombinant USP1/UAF1, Ub-Rhodamine cleavage fluorescence. AID 743255. 390,000 compounds, 0.23% hits; also: % is scaled to controls: 0 for no effect and ±100 for the full control effect; nearly all actives have a fitted effect of over 60% in size
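USP1/UAF1 complex (1 nM) preincubated 15 min at room temperature with compound, then Ub-Rho substrate (150 nM final) added. Kinetic fluorescence at 480/540 nm over 6 reads at 60 s intervals; 50 mM HEPES pH 7.8, 0.5 mM EDTA, 0.1 mg/ml BSA, 1 mM TCEP, 0.01% Tween-20.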
EPAC1 antag = antagonists of human EPAC1 | 360,000 compounds, 0.14% hits | EPAC1 GEF assay, Rap1b-BODIPY-GDP exchange fluorescence | O95398 | Potency, µM (titrated, usually from 115 µM), inactives show at the highest dose activity change, negative = inhibition, usual class: inhibitors | AID 720709;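 also: plate controls were vehicle for no effect and positive control for full effect; nearly all actives have a fitted effect of over 50% in size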
EPAC2 antagonist = EPAC2 (human) antagonism. Q8WZA2. EPAC2 GEF exchange of Rap1B-BODIPY-GDP, fluorescence. Potency, µM (titrated, usually from 114 µM), for the others: at the top dose activity, negative = inhibition, most hits filed as inhibitors. 360,000 compounds, 0.18% hits. AID 720708; also: % is scaled to controls: 0 for no effect and ±100 for the full control effect; nearly all actives have a fitted effect of over 45% in size
* = called active by the depositor; ? = inconclusive; · = no result shown; + = active, no number. A selection: hits, their analogues and other compounds. The true share with any hit is near 0.49%. Calls follow the shape of the dose curve; as a rule, active = well fitted curve in the direction sought with a large enough effect; inconclusive = small, poorly fitted or top-dose-only effect, or another doubt; inactive = no such curve, though single readings can be large; an effect the other way counts as inactive or inconclusive. Potency is read from the fitted curve at half-maximal effect.

SMILES | EPAC2 agonist | EPAC1 agonist | USP1-UAF1 inh | EPAC1 antag | EPAC2 antagonist
COc1ccc(Cl)cc1NC(=O)Cn1cnc2sc(C)c(S(=O)(=O)N3CCN(c4ccccc4OC)CC3)c2c1=O | · | · | -17% | · | ·
CCOC(=O)c1sc(N2C(=O)C(O)=C(C(=O)c3ccco3)C2c2cccc([N+](=O)[O-])c2)nc1C (stereo not drawn) | -14% | -9% | -24% | 22µM* | 9%
O=C(C[C@@H]1CC[C@@H]2[C@H](COC[C@H](O)CN2CCC(F)(F)F)O1)NCc1ccc2c(c1)OCO2 | 5% | -2% | · | 3% | -3%
COc1ccc(NC(=O)c2ccco2)cc1NC(=O)COc1cc(C)ccc1C(C)C | · | · | -31% | · | ·
O=[N+]([O-])c1ccc(Sc2cccc[n+]2[O-])c2nonc12 | -10% | -20% | ? | 35µM* | 56µM*
CC(=O)c1ccc(N2CCN(c3nc4ccccc4c4nc(-c5cccc(C)c5)nn34)CC2)cc1 | · | · | -15% | · | ·
Cc1ccc(-c2cn3c(n2)sc2cc(C(=O)NC4CCCCCC4)ccc23)cc1 | · | · | -9% | · | ·
O=C1C(=Cc2cn(-c3ccccc3)nc2-c2ccc(OCc3ccccc3)cc2)SC(=S)N1CCS(=O)(=O)O | -6% | -1% | · | ? | ?
CCCCNC1=CC(=O)C(=O)c2ccccc21 | 8% | 9% | 25µM* | ? | -1%
CC(=O)Oc1ccc2c(c1)O/C(=C\c1ccncc1)C2=O | ? | 89µM* | 28µM* | 57% | 81%
CN(C)c1ccc(/C=C2\SC(=O)N(CC(O)Cn3c4ccccc4c4ccccc43)C2=O)cc1 (stereo not drawn) | 22% | ? | 13µM* | 87% | 46%
Cc1ccc(-c2cc(C(=O)Nc3ccc4c(c3)OCCO4)c3ccccc3n2)cc1 | 7.9µM* | 8% | ? | -5% | -14%
O=C(c1ccco1)[C@@H]1[C@@H]2C(=O)N(c3ccccc3)C(=O)[C@@H]2C2c3ccccc3C=CN21 (stereo partly drawn) | 11% | 9% | 10µM* | -12% | -2%
CCCC1C(C(=O)OCC)=C(C)NC(C)=C1C(=O)OCC | 0% | -9% | -7% | -20% | -23%
O=C(N[C@@H](Cc1ccc(Br)cc1)C(=O)O)OCC1c2ccccc2-c2ccccc21 | 6% | -15% | -24% | ? | -27%
Cc1cc(=O)n2[nH]c(C)c(-c3ccccc3)c2n1 | 2% | -2% | -18% | 3% | 6%
Oc1ccc(NCc2cccs2)cc1 | 7% | 12% | -17% | 56µM* | 5%
CN1CCN(C(=O)C(=O)Nc2c3c(nn2-c2ccc(F)cc2)CSC3)CC1 | · | · | -2% | · | ·
Cc1nc2ccc(S(=O)(=O)N(C)CC(=O)Nc3cccc(C(F)(F)F)c3)cc2s1 | · | · | -25% | · | ·
Cc1cc(C)c2oc(-c3ccc(Cl)c(NC(=O)c4cccs4)c3)nc2c1 | · | · | -13% | · | ·
Cc1ccccc1NC(=O)COC(=O)c1ccc(CSc2ccc(Cl)cc2)cc1 | 7% | 3% | -13% | -12% | 25%
COc1ccc(NC2=C(NCCO)C(=O)c3ccccc3C2=O)cc1 | -3% | -1% | 25µM* | -27% | -5%
O=C(N/N=C/c1ccc(-c2ccc(S(=O)(=O)Nc3ncccn3)cc2)o1)c1cc2ccccc2cc1O | 1% | -1% | ? | 13µM* | -12%
CCCn1c(=O)n(C)c(=O)c2c(SCC(=O)NCc3ccco3)nc(C3CC3)nc21 | 10µM* | -7% | 4% | -10% | -16%
C#CCOCCOCCOCCNc1nc(N2CCN(C(=O)CCCCCCCCCCNC(=O)[C@H](CCCCN)n3cc(C[C@@H](C)CC)nn3)CC2)nc(N2CCN(C(=O)CCCCCCCCCCNC(=O)[C@H](CCCN=C(N)N)n3cc(C[C@@H](C)CC)nn3)CC2)n1 | 11% | 27% | ? | ? | ?
SMILES | EPAC2 agonist | EPAC1 agonist | USP1-UAF1 inh | EPAC1 antag | EPAC2 antagonist
COc1cc(C=c2c3ccccc3n3c2cc(-c2ccccc2)[n+]3C)cc(OC)c1OC | ? | 14% | 2.2µM* | 5% | 36%
Cc1cccc(N2CCN(C(=O)CCC(=O)NNc3nc4ccccc4c4nc(C)nn34)CC2C)c1 (stereo not drawn) | · | · | -3% | · | ·
CCN(CC)c1ccc2cc(C=O)c(=O)oc2c1 | 100µM* | 100µM* | 16µM* | 73% | 18%
CCOc1ccc(-c2cn3c(n2)sc2cc(C(=O)NCCCc4ccccc4)ccc23)cc1 | · | · | -6% | · | ·
NC(=O)c1cc2ccc(O)cc2oc1=NCc1ccccc1 | 100µM* | 19% | ? | 15% | 36%
COc1ccc(N2CCN(C(=O)c3cc4c(=O)n(Cc5cccs5)ccc4nc3C)CC2)cc1 | · | · | -14% | · | ·
COc1cc(/C=N/NC(=O)C(Cc2c[nH]c3ccccc23)NC(=O)OCc2ccccc2)cc([N+](=O)[O-])c1O (stereo not drawn) | -14% | -6% | ? | 79µM* | -16%
Cc1ccc2nc(SCC(=O)c3c(N)n(C4CC4)c(=O)[nH]c3=O)[nH]c2c1 | 27% | -9% | -25% | -9% | 71µM*
CN(C)CCCN(C(=O)c1cc2cc([N+](=O)[O-])ccc2s1)c1nc2cc3c(cc2s1)OCCO3 | 27% | 19% | 0% | ? | 50µM*
CCC(=O)N1CCc2cc(OC)c(OC)cc2C1COc1ccc(F)cc1 (stereo not drawn) | 11% | 6% | -8% | 8% | 14µM*
COc1ccc(S(=O)(=O)NC(CCSC)C(=O)NC2CCCCC2)cc1 (stereo not drawn) | 0% | -47% | -12% | 50µM* | 2%
Cc1cc(/C=C2\SC(=S)N(Cc3ccco3)C2=O)c(C)n1-c1cccnc1 | 100µM* | -12% | 55% | -7% | 51%
O=C1NC(=S)S/C1=C\c1ccc(SCc2ccco2)o1 | 9% | 10% | ? | ? | 45µM*
Cc1ccccc1NC1c2ccccc2C(=O)N1Cc1ccco1 (stereo not drawn) | 8% | -10% | -27% | 3% | 32µM*
O=C(N/N=C/c1ccc(-c2ccccc2C(=O)O)o1)c1cccs1 | -4% | 2% | -24% | 3% | 6%
O=C(O)c1ccc(C[n+]2c(-c3ccccc3)csc2Nc2ccccc2)cc1 | -10% | -8% | -15% | 4% | -4%
COc1ccccc1NC(=O)c1sc2nc(Cc3ccccc3)cc(C(F)(F)F)c2c1N | -6% | 2% | ? | -9% | 79µM*
CCCc1nn2c(=O)cc(COC(=O)CNC(=O)COc3ccc(C)cc3)nc2s1 | · | · | -16% | · | ·
Cc1[nH][nH]c(=O)c1C(c1c(C)[nH][nH]c1=O)c1cn(Cc2cccc3ccccc23)c2ccccc12 | 6% | 16% | 14µM* | 89µM* | 4%
CC(C)(C)c1cc(-c2csc(Nc3ccccc3)[n+]2Cc2ccc(C(=O)O)cc2)cc(C(C)(C)C)c1O | -10% | -1% | ? | 79µM* | -23%
CCCN1CCN(CCCNC(=O)c2ccc3c(c2)sc2nc(-c4ccc(C)cc4)cn23)CC1 | · | · | -10% | · | ·
Cc1ccc(S(=O)(=O)N2[C@@H](c3ccc(Cl)c(Cl)c3)C(C(=O)O)=C[C@H]2CC2CCCC2)cc1 | -3% | -15% | ? | 50µM* | ?
